{
  "source": "PubChem BioAssay AID1508600",
  "about": "(Functional Genomics Laboratory (NCATS/FGL), 2020)",
  "note": "The campaign covered roughly 53,000 sequences. About 3,700 (7%) were called active. Only a selection was taken, and actives are over-represented in it overall. A number with no mark means an inactive call.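 The calls were made as follows: active = gene knockdowns whose robust z-score for IL-1 alpha signal is at least 2 or at most -2, so actives lie on both sides; inactive = the rest.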",
  "data": [
    {"assay": "Components of the Cytosolic LPS Sensing Pathway: Gene Identification via Genome-wide siRNA Screen;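 also: robust z of the log signal after scaling to non-targeting control siRNA wells of the plate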", "conditions": "RAW264.7 macrophages, IL-1a HTRF, actives lie on both sides, screened at 100 nM (by protocol), cells primed 5 h with Pam3CSK4 first", "outline": "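Read-out: IL-1a HTRF on supernatant, divided by plate negative-control median ×100, log-transformed and converted to robust z-score. Cells were RAW264.7 given 100 nM siRNA, Pam3CSK4-primed 5 hours, then LipidA-transfected 24 hour.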", "values": [
      {"sequence": "CGAAGCUCAACAGAUUCCUTT against Prl7a2", "z-score": -0.278},
      {"sequence": "GGUGUUCCUGGUGAAGCAATT against Camk1g", "z-score": 0.875},
      {"sequence": "GGUCAUCAGAAUGUGAAAATT against Zfp354a", "z-score": 0.232},
      {"sequence": "GUUCCACCAGAUUUUCUAATT against Vmn1r28", "z-score": "2.6 (active)"},
      {"sequence": "GGCCUCUUUUGGUAUUCCATT against Zfp42", "z-score": 0.946},
      {"sequence": "GGAAAUCUGUUCUUGAAGGTT against Pcdhb4", "z-score": -0.0811},
      {"sequence": "CCAGUUUGGUAAUCAUGAATT against Cyb561d2", "z-score": -0.244},
      {"sequence": "GCCAAUCUGAACUUGUGUUTT against Plet1", "z-score": -0.931},
      {"sequence": "GGAAGAAACGGAGACUCAATT against Dpf1", "z-score": 0.052},
      {"sequence": "GGAAAAAUGGCAACUUCAATT against Dock3", "z-score": 0.766},
      {"sequence": "GGUUCAGCCAGAAUUUUCGTT against Lefty2", "z-score": 0.876},
      {"sequence": "GGAUUCUGAAGUGUAAAGATT against Icos", "z-score": -0.764},
      {"sequence": "GGGAGAUUGCAUUUGGAGCTT against Olfr678", "z-score": 0.317},
      {"sequence": "GGCCAAAAGUAUGAAAGUATT against Tspan1", "z-score": 0.45},
      {"sequence": "GGAGGAAAGUAUGAAGAAATT against Cyp2j9", "z-score": -0.337},
      {"sequence": "GGCAGAGAAUCAGCUCCUUTT against Il16", "z-score": 0.377},
      {"sequence": "GGUGCAGUUCAGCAACAAGTT against Mat2b", "z-score": -1.65},
      {"sequence": "GCAUGAUCUCAGGUGUUUGTT against Timm13", "z-score": -1.54},
      {"sequence": "GGGCAAUCUGAGCAAUUGUTT against Wnt7b", "z-score": -0.213},
      {"sequence": "GGGUGAACUCGGACAUUGATT against Spata19", "z-score": -0.754},
      {"sequence": "GCAUGUAGUAUGGUAACACTT against Akr1b7", "z-score": -1.78},
      {"sequence": "GGAUGAGAACAACUCUGCUTT against Lrtm2", "z-score": 0.439},
      {"sequence": "GCAAGUCUGGAUGGAUGAGTT against 1190005I06Rik", "z-score": -1.54},
      {"sequence": "GGCUGAUCCAUUUUCACAATT against Adam6a", "z-score": "-2.77 (active)"},
      {"sequence": "GGUGCAACCAGUGUGUGAUTT against St6galnac6", "z-score": "4.22 (active)"},
      {"sequence": "GCAAAAUAGCCCAGUAUAATT against Pax6", "z-score": "-5.02 (active)"},
      {"sequence": "GGGUGAAAGAAAGAAAGAATT against Plp1", "z-score": -0.883},
      {"sequence": "GGAAGUCCUUGCAUUCCUCTT against Dlec1", "z-score": 0.816},
      {"sequence": "GGUUCACCUGGAUUCUGCATT against Clasrp", "z-score": "-2.1 (active)"},
      {"sequence": "GGUGAAUGAGGACUCUGGGTT against Dcps", "z-score": -1.07},
      {"sequence": "GCCUUUCUUCAGUGUUCACTT against Gm128", "z-score": 0.498},
      {"sequence": "GGGACACAGCUAAAAGCUUTT against Fam20b", "z-score": 0.146},
      {"sequence": "GGGUCUCAGCAGUGCAAACTT against Txnip", "z-score": -0.486},
      {"sequence": "GGAGCUUGUGAACACCUUCTT against Nudc", "z-score": 0.718},
      {"sequence": "GGAAGAAGAUCACCAUCAUTT against Ifi204", "z-score": "-2.64 (active)"},
      {"sequence": "GGAAAGGAGUCUGCCAGCUTT against Tef", "z-score": -1.29},
      {"sequence": "GCCUUUACUGGAUUCAUUGTT against Acadm", "z-score": "2.53 (active)"},
      {"sequence": "GUUGGCAUAUUUUAUGGCATT against Olfr1033", "z-score": 1.28},
      {"sequence": "CCGGAAACUUCCUACGUGUTT against Cbln1", "z-score": -0.424},
      {"sequence": "GGAAUUCACAGAUACCGUGTT against Guca1a", "z-score": 0.93},
      {"sequence": "CCUAGUAACUAUCUACCUCTT against Sval3", "z-score": 0.232},
      {"sequence": "GGCCUAUCAGAUAAAGAAGTT against Vps37b", "z-score": -1.04},
      {"sequence": "GGGUCUGCCGUCAUCCAUATT against Acp6", "z-score": -0.563},
      {"sequence": "GGUUAAAGUUAAAUCUGUCTT against C6", "z-score": "-2.35 (active)"},
      {"sequence": "GGUCCUACUUGUUCAUUGATT against Il1rl1", "z-score": -0.802},
      {"sequence": "GGGUUUAUGUUGCCGACUCTT against Setd7", "z-score": "2.04 (active)"},
      {"sequence": "CCUUCUAGUUUGCCUCUGGTT against Olfr877", "z-score": 0.332},
      {"sequence": "CCAUUUCUCACCAGUGAUCTT against Gm5535", "z-score": "-2.61 (active)"},
      {"sequence": "GCAACCUCAUACCAAAGAGTT against Zfyve26", "z-score": 0.211},
      {"sequence": "GGACAAGAUUCUAAACUGCTT against Wdr37", "z-score": 1.03},
      {"sequence": "GGACACAGGACUCUACACCTT against Psg16", "z-score": 0.293},
      {"sequence": "GGCAUUGUGAAAUCCUAUUTT against Lhx5", "z-score": -1.31},
      {"sequence": "GGAGCAAGUGAUGAUGACCTT against Pkp1", "z-score": -0.263},
      {"sequence": "GGGUACAAGCUUAUCAAUATT against Trpm6", "z-score": "4.91 (active)"},
      {"sequence": "GGACUGAGUCAGAUUUACATT against Foxn2", "z-score": -0.622},
      {"sequence": "CGAAAACAGUACGAUGCUUTT against Dnajb11", "z-score": 1.03},
      {"sequence": "GCAUCUCUUACUAAGAUUATT against Anxa4", "z-score": -0.433},
      {"sequence": "GGUUAUCAUACUUUUUGUGTT against Phf10", "z-score": -0.582},
      {"sequence": "GGUAUCUUCUCUUGGAAAATT against Tex12", "z-score": -0.533},
      {"sequence": "GGCAAACCGACAGACUUCUTT against Riok1", "z-score": -0.033},
      {"sequence": "GGUCUUUAGAAUUAGGCUCTT against Pml", "z-score": 0.188},
      {"sequence": "GGCAAAGGCUAUCGCUCACTT against Smpd2", "z-score": -1.46},
      {"sequence": "CCCAUAUCCUAGCUCUCUUTT against Olfr1230", "z-score": -1.49},
      {"sequence": "GGAGGAUUAUUACAGAAGGTT against Lhx9", "z-score": 1.57},
      {"sequence": "GCUCAGAAAUCGGCUCAGATT against Ssbp2", "z-score": -1.66},
      {"sequence": "GGGAAGUGGGAUUCCUAAGTT against Fam220a", "z-score": 0.218},
      {"sequence": "GCCUCUCAUUAGCAGUCAATT against Fbxl15", "z-score": -1.92},
      {"sequence": "GGUAUGGAUGCUUGAGAAATT against Ccdc77", "z-score": -1.15},
      {"sequence": "GGCAAUGAGUUCUGGAGUGTT against Capn8", "z-score": -0.928},
      {"sequence": "GCAGUGUAUAGGUGUACAATT against Krt2", "z-score": "3 (active)"},
      {"sequence": "GGAACUAGUCUGGUGAACUTT against Apoa2", "z-score": -1.35},
      {"sequence": "GGUAUGAUCAAUGACUUACTT against Serpine1", "z-score": -0.165},
      {"sequence": "GGAAAAGCAUUUUCAACGUTT against Lhfpl2", "z-score": -1.41},
      {"sequence": "GGAAUGGGCAGUAUGAGUUTT against Ocrl", "z-score": -1.73},
      {"sequence": "GGUCAAACAAGAAACAGUUTT against Prdm1", "z-score": 0.417},
      {"sequence": "GGGUUUCAACCGUCACCUGTT against Pygl", "z-score": -1.89},
      {"sequence": "GGAAAAGGUUAAGAAAGCATT against Krr1", "z-score": "-2.53 (active)"},
      {"sequence": "GGUGAUUCAGAUAAAAGAGTT against Mbtps1", "z-score": 0.265},
      {"sequence": "GGACAUGGUACCACAGGAGTT against Tenm4", "z-score": 0.643},
      {"sequence": "GCUCUCACAGGAUAAGGCUTT against Cryga", "z-score": -0.126},
      {"sequence": "GGUAGCACUUUGUAUUUUATT against Spg7", "z-score": 0.575},
      {"sequence": "GGGUUUCGCUAGAACCAUUTT against Plekhg5", "z-score": -0.541},
      {"sequence": "GGAGUUAGAUGCCCUCAAGTT against Trappc6a", "z-score": -0.796},
      {"sequence": "CCUCAGGUUAUUGAAUAUUTT against Rapgef6", "z-score": 0.502},
      {"sequence": "GGAUGCAGAGACCUAUUUCTT against Cacng5", "z-score": -0.158},
      {"sequence": "CGACCAGAAGUGGUAUGUCTT against Adra2a", "z-score": -1.03},
      {"sequence": "GGAAAGGAACUAGCAACGATT against Art3", "z-score": -0.642},
      {"sequence": "GGCUCUUUGUUCAGUUUUUTT against Fxyd3", "z-score": "2.52 (active)"},
      {"sequence": "GAUCUAGGACAGCUUAGAUTT against Avpr1b", "z-score": -0.955},
      {"sequence": "GGUAAAGGUAAACUUAUACTT against Vmn1r148", "z-score": "-4.68 (active)"},
      {"sequence": "GGCUAUCACCUCCAACACCTT against Fkbp8", "z-score": -1.04},
      {"sequence": "GCUUCAGCCAUUUCACCUUTT against Rnaseh2c", "z-score": 0.108},
      {"sequence": "GGAUAACACCACCAACUAUTT against Akap8l", "z-score": 0.456},
      {"sequence": "CCUGCGUUGACCAAUCAGATT against C2cd2l", "z-score": -1.26},
      {"sequence": "CGUGUUCAAAAGAGUUUUCTT against Sos1", "z-score": 1.22},
      {"sequence": "GGCUUUAAUGAAAUUAUGGTT against Asap2", "z-score": 1.4},
      {"sequence": "GGAGCCUUUAAUCUCAUUATT against Wbp1", "z-score": -0.463},
      {"sequence": "GCCGGAAGAUAAGGCUCAUTT against Gap43", "z-score": "-2.2 (active)"},
      {"sequence": "GCACUUCUACCGGAAAGUUTT against Mad2l1bp", "z-score": -0.761},
      {"sequence": "CCAGGAAUCAGUCUAUACUTT against Lrrc15", "z-score": 1.45},
      {"sequence": "CCUAAAAGACUUUGGAGACTT against Arg2", "z-score": -1.09},
      {"sequence": "GCAUCGUUUGUGAGAAUUUTT against Perp", "z-score": -0.61},
      {"sequence": "CCCUUGAUUACACCACAGUTT against Cfc1", "z-score": "-2.6 (active)"},
      {"sequence": "GGAAUACGGAUUGAUGGAGTT against Fli1", "z-score": "2.19 (active)"},
      {"sequence": "CCGAGAUAUGAAUCAAAUUTT against Wars", "z-score": "2.19 (active)"},
      {"sequence": "CCGUAAGCUGUCUCUUUGUTT against Pla2g4c", "z-score": -1.97},
      {"sequence": "GGAAAACUUUCAAAGAGAUTT against Mc4r", "z-score": 0.24},
      {"sequence": "CGAGAGAAGCCCAUCAUCATT against Nrg4", "z-score": 1}
    ]}
  ]
}
